Drawing on ChEMBL document CHEMBL3988442, “University of Dundee, Small-Polar-MMV Screening Library” (2021), this text covers Percent Effect for eight compounds.

For some of these results: Entries with a potency or affinity are not part of this list.

What all share (set-up): scale not given: direction of the effect not stated beside the values
Experiment [1] deals with Protein translocase subunit SecA (Escherichia coli (strain K12)) (UniProt P10408). The experiment can be described thus: Assay to Identify E. coli SecA ATPase Inhibitors. The class given is functional. To be noted: 30 µM.
Experiment [2] deals with T1, Ubiquitin-activating enzyme e1, putative (Leishmania donovani (strain BPK282A1)) (UniProt E9BSI1).
T1 sequence (whole entry): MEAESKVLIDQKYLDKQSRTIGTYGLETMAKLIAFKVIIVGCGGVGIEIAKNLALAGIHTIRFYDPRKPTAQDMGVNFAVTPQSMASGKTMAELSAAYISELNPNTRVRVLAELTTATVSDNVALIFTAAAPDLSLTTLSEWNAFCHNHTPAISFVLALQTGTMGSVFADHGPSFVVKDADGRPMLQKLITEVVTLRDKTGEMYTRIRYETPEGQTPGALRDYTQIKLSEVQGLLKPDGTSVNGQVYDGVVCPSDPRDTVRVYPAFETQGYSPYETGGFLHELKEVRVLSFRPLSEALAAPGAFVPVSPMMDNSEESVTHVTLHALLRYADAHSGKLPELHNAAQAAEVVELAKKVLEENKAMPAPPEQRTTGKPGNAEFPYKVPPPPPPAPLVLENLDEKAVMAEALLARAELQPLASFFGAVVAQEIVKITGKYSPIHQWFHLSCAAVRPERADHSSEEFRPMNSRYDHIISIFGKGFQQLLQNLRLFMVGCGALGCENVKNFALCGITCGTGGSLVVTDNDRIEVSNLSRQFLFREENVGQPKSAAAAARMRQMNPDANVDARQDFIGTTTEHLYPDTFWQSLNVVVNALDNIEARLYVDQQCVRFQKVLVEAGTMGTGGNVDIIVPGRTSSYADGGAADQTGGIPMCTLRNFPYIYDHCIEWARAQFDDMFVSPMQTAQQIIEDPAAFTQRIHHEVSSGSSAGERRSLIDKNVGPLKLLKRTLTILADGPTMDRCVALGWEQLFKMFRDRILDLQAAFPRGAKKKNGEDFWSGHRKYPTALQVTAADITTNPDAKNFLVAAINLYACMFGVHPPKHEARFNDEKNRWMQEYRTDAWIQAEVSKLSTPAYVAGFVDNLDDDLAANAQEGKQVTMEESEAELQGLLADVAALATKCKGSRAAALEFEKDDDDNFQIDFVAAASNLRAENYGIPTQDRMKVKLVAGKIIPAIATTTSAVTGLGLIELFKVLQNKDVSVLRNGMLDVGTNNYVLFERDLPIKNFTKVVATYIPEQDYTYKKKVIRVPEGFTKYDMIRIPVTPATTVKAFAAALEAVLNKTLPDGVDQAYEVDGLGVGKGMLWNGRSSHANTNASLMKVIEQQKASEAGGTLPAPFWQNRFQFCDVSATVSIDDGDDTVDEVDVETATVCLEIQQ
Briefly: Leishmania donovani Ubiquitin Activating Enzyme (LdE1). The class given is functional. The note with it: 30 µM.

The target in experiment [3] is AMP-activated protein kinase, AMPK (Homo sapiens) (UniProt P54646+O43741+P54619+Q9UGJ0+Q9Y478+Q13131+Q9UGI9). The experiment can be described thus: AMP-dependent Kinase enzyme assay. An in vitro enzyme assay that detects ADP turnover that is directly proportional to AMPK activity. This uses naive AMPK that is activated during the assay with MK-8722. The class given is functional. To be noted: 30 µM.

Experiment [4] addresses Sialic acid-binding Ig-like lectin 9 (Homo sapiens) (UniProt Q9Y336). The experiment can be described thus: Hs-Siglec9 ALPHAscreen SOP 20170721. The note with it: 10 µM. (In general: In Alpha technology, singlet oxygen from a donor bead excites a nearby acceptor bead.)
The next experiment deals with Trypanosoma cruzi. The experiment can be described thus: Trypanosoma cruzi phosphomannomutase and mannose-1-phosphate guanylyltransferase assay. The class given is functional. The note with it: 10 µM.
Experiment [5] has as its target T2, Arginase-2, mitochondrial (Homo sapiens) (UniProt P78540).
T2 sequence (whole entry): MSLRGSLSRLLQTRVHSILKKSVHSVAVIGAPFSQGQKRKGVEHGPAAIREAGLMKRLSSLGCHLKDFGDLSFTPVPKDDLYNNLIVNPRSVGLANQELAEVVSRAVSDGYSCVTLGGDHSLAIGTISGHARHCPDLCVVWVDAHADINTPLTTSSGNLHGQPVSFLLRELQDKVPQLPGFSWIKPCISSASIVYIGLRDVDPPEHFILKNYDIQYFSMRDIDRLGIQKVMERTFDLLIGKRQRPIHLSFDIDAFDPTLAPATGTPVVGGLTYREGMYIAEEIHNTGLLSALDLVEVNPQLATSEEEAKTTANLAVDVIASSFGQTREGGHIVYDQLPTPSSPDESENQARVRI
The experiment can be described thus: in vitro enzyme assay to detect the production of urea directly proportional to the activity of Arginase II. Also: in the data most compounds retested in dose-response had high values. The class given is functional. To be noted: 33.3 µM.

Experiment [6] concerns the target T3, Proteasome subunit beta (Trypanosoma cruzi) (UniProt O96673).
T3 sequence (whole entry): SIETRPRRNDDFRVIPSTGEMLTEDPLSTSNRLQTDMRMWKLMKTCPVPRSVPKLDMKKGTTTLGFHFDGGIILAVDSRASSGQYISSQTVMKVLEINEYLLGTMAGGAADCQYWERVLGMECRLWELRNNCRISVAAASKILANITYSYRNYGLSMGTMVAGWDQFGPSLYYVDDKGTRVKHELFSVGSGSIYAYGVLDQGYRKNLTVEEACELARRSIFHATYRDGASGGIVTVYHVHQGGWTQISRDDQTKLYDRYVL
The experiment can be described thus: Trypanosoma cruzi proteasome chymotrypsin-like activity (TcProtChymo) assay. Also: in the data most compounds retested in dose-response had high values. The class given is functional. The note with it: 9.37 µM.

For a further experiment, the species on record is Homo sapiens. The experiment can be described thus: To identify inhibition of the IFN signalling (Jak-Stat) pathway via expression of an eGFP reporter gene under the control of an IFN-stimulated response element (ISRE) containing MxA promoter. The class given is functional. The note with it: 30 µM. For orientation: In a reporter assay the amount or activity of a reporter protein is the signal.

Experiment [7] concerns the target T4, Tyrosyl-tRNA synthetase, putative (Trypanosoma cruzi (strain CL Brener)) (UniProt Q4DSP6).
T4 sequence (whole entry): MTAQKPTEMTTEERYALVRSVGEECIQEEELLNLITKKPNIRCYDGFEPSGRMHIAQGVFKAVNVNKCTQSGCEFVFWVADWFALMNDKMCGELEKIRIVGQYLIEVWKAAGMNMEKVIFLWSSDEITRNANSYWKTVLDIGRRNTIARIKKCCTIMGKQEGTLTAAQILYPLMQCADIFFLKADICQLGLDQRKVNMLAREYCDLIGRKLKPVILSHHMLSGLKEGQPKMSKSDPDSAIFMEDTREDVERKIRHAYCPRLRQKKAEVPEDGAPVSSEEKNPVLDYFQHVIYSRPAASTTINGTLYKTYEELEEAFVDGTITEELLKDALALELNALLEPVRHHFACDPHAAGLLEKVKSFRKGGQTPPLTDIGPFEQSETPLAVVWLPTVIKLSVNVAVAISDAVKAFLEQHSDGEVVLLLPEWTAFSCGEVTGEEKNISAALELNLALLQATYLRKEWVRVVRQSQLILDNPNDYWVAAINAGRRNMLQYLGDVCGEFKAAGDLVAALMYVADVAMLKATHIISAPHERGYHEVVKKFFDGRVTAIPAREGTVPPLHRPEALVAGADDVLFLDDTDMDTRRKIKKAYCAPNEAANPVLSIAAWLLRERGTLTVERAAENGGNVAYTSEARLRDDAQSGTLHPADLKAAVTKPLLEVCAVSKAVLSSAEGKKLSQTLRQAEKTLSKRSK
Briefly: Trypanosoma cruzi tyrosyl tRNA synthetase (TcYRS) _High Tyrosine SOP. Also: in the data most compounds retested in dose-response had high values. The class given is functional. The note with it: 30 µM.

For experiment [8], the target named is T4, Tyrosyl-tRNA synthetase, putative (Trypanosoma cruzi (strain CL Brener)). Briefly: Trypanosoma cruzi tyrosyl tRNA synthetase (TcYRS) SOP. The class given is functional. The note with it: 30 µM.
Experiment [9] has as its target Chromo domain-containing protein 1 (Saccharomyces cerevisiae (strain ATCC 204508 / S288c) (Baker's yeast)) (UniProt P32657). The experiment can be described thus: ScCHD-1 Enzyme Inhibition Assay. Also: in the data most compounds retested in dose-response had high values. The class given is functional. To be noted: 30 µM.

Sequence of Sialic acid-binding Ig-like lectin 9 (Homo sapiens) (Q9Y336 whole entry): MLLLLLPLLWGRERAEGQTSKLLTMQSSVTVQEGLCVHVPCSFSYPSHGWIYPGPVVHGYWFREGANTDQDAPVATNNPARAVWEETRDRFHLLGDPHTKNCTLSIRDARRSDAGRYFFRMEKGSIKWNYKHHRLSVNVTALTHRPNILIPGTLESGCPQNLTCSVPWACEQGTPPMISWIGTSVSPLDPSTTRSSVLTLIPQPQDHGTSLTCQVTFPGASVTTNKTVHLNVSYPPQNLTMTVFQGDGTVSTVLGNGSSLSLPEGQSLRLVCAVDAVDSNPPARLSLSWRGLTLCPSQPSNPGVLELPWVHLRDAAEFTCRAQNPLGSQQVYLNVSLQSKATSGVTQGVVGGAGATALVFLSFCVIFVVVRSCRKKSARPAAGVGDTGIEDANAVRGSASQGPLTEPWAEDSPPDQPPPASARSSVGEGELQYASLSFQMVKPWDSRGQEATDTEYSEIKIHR
Sequence of Protein translocase subunit SecA (Escherichia coli (strain K12)) (P10408 whole entry): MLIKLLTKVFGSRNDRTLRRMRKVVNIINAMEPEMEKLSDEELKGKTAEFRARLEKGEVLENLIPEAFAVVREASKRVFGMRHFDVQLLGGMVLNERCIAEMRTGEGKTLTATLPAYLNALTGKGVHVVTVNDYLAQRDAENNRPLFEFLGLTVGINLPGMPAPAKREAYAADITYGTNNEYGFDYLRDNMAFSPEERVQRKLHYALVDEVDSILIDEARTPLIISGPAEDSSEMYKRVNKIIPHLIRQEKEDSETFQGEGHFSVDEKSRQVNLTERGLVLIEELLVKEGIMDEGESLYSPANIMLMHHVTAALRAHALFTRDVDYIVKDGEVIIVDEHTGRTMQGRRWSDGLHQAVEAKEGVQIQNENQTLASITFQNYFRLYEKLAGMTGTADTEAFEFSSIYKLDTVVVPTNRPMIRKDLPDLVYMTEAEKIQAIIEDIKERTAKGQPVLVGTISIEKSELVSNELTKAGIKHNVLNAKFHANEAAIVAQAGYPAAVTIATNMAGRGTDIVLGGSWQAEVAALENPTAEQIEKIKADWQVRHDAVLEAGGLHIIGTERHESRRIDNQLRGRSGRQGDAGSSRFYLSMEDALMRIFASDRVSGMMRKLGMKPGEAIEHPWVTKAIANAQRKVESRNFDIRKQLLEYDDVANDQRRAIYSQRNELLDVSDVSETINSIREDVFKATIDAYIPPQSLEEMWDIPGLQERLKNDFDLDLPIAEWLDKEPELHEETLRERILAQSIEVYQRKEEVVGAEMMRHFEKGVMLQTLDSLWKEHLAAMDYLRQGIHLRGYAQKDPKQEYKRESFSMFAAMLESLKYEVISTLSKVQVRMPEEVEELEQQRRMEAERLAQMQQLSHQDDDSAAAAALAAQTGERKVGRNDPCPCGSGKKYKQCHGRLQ
Sequence of Chromo domain-containing protein 1 (Saccharomyces cerevisiae (strain ATCC 204508 / S288c) (Baker's yeast)) (P32657 whole entry, the tested form may be a part): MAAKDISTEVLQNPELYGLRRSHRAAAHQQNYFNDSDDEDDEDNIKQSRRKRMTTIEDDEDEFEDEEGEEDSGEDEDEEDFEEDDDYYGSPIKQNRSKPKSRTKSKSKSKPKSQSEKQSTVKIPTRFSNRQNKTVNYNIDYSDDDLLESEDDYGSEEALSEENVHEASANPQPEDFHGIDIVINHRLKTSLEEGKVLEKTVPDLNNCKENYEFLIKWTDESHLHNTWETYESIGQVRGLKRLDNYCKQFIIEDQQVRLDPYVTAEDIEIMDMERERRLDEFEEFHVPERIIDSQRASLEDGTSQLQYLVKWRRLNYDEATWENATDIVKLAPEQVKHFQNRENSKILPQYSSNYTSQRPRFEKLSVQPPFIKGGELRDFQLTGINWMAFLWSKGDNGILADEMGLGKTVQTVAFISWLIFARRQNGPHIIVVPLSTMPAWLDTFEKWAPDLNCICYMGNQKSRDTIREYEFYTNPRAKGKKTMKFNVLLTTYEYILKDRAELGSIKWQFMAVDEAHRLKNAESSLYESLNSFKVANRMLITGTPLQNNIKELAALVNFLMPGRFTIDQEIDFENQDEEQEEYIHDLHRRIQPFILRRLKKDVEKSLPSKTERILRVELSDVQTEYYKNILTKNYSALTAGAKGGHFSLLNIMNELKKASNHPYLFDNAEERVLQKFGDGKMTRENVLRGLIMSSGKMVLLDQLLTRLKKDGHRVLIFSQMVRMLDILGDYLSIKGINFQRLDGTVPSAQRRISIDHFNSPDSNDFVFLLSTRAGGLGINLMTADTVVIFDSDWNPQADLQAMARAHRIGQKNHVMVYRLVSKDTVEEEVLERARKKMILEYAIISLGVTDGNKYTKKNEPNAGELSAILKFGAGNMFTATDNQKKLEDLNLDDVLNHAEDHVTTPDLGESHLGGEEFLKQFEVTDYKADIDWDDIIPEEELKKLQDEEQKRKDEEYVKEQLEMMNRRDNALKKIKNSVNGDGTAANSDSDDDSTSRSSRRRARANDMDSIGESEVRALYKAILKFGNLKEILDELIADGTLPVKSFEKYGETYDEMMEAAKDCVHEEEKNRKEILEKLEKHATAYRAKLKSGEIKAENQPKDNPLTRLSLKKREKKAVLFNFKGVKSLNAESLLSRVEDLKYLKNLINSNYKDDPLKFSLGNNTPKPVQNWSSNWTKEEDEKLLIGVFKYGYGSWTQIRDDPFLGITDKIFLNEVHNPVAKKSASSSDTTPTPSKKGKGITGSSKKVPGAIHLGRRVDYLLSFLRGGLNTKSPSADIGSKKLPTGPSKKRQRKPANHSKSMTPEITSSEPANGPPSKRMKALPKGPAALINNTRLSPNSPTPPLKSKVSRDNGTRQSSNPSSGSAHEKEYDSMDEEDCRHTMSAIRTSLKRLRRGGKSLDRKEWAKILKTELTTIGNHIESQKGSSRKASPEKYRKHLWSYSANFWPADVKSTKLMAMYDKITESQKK

Consider `CCOC(=O)N1CCC(C(=O)c2cc(F)ccc2F)CC1`, for which the Percent Effect is -3.27% in experiment [1]; -2.63% in experiment [2]; 4.38% in experiment [3]; -6.37% in experiment [4]; -1.69% with Trypanosoma cruzi; 4.98% in [5]. Further, the Percent Effect was -3.34% in experiment [6]; 10.2% in the experiment listed under Homo sapiens; -1.47% in experiment [7]; -4.88% in experiment [8]; -0.881% in experiment [9].
Consider `COC(=O)c1ccc2ccn(CC3CCNC3)c(=O)c2c1` (stereo not drawn), for which the Percent Effect is -1.56% in experiment [1]; 24.7% in [2]; -24.1% in [3]; 16.4% in [4]; 4.31% with Trypanosoma cruzi; 2.27% in [5]. The Percent Effect in experiment [6] is 21.8%; in the experiment listed under Homo sapiens, 6.65%; in experiment [7], 6.45%; in experiment [8], 20%; in experiment [9] it was -5.95%.
As for `CSCC(CCO)NC(=O)Nc1cccc(Br)c1` (stereo not drawn), the Percent Effect in [1] is -3.42%; in experiment [2] it was 2.74%; in [3], 8.84%; in [4], -3.56%; in the experiment with Trypanosoma cruzi it was -3.53%; in experiment [5] it was 3.18%. The Percent Effect was 17.2% in experiment [6]; 6.61% in the experiment filed under Homo sapiens; 0% in [7]; 2.5% in experiment [8]; -2.08% in [9].
`Cc1cc(CN2CCN(C(=O)NC(C)Cn3ccnc3)CC2)no1` (stereo not drawn): the Percent Effect in [1] is -1.68%; in experiment [2], 5.26%; in experiment [3], 3.31%; in [4], 7.81%; in the experiment with Trypanosoma cruzi, 3.38%; in experiment [5] it was 1.53%. The Percent Effect in [6] is -4.18%; in the experiment filed under Homo sapiens it was 9.94%; in experiment [7] it was 3.43%; in experiment [8], 7.32%; in [9] it was -4.96%.
Regarding `CCn1cc(NC(=O)NC2CCCc3c2cnn3CCO)cn1` (stereo not drawn), the Percent Effect in experiment [1] was -1.35%; in [2], 5.33%; in experiment [3], -2.07%; in [4], 4.11%; with Trypanosoma cruzi it was -1.07%; in experiment [5] it was 1.56%. Further, the Percent Effect in experiment [6] was 9.77%; in the experiment listed under Homo sapiens, 4.28%; in experiment [7] it was 4.92%; in experiment [8], 11.1%; in [9], -14.2%.
Regarding `COC(=O)N1CCc2ccc(NC(=O)c3cn(C)nn3)cc2C1`, the Percent Effect in [1] is -6.1%; in experiment [2], 10.4%; in experiment [3], 2.87%; in experiment [4], 5.76%; with Trypanosoma cruzi it was 2.07%; in experiment [5], -49.7%. Also, the Percent Effect in experiment [6] was 9.92%; in the experiment listed under Homo sapiens it was 12.5%; in experiment [7] it was 5.29%; in [8] it was 8.97%; in experiment [9] it was 90.7%.
For `COCCOc1ccc(NC(=O)N(C)Cc2ccsc2)cn1`, the Percent Effect is 1.05% in experiment [1]; 17.7% in [2]; -9.72% in experiment [3]; -8.23% in [4]; -9.35% in the experiment with Trypanosoma cruzi; 2.28% in experiment [5]. Moreover, the Percent Effect is 7.94% in experiment [6]; 12.9% in the experiment listed under Homo sapiens; 2.46% in [7]; 13.9% in [8]; -6.06% in [9].
Take `Cc1cccc(CN2CC3(CCNCC3)OCC2=O)n1`: the Percent Effect in experiment [1] is -6.42%; in experiment [2], 2.7%; in [3], 2.52%; in experiment [4], -3.05%; in the experiment with Trypanosoma cruzi it was 1.37%; in [5], -0.833%. For the same compound, the Percent Effect was 2.11% in experiment [6]; 2.26% in the experiment listed under Homo sapiens; 4.95% in experiment [7]; 11% in experiment [8]; -6.46% in experiment [9].
